Experiment [1] is described as follows: ATG_CRE_CIS: Attagene CIS-FACTORIAL HepG2 Assay for human cAMP Responsive Element (CRE) binding protein 3 (AID 2282926). The note with it: HepG2 CRE cis-reporter, Attagene multiplexed mRNA; actives raise or lower the signal. In outline:
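HepG2 cells transiently transfected with a multiplexed reporter library (CRE-driven unit among them) were dosed for 24 h. Reporter mRNA was quantified by RT-PCR, fluorescent labelling, HpaI digestion and capillary electrophoresis, with bidirectional fitting against DMSO baseline.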

For experiment [2], the target named is CCAAT/enhancer-binding protein beta (Homo sapiens) (UniProt P17676). Description: ATG_C_EBP_CIS: Attagene CIS-FACTORIAL HepG2 Assay for human CCAAT/Enhancer Binding Protein (C/EBP) beta (AID 2282927). The conditions noted are these: HepG2 Attagene cis-factorial transcription factor reporter; actives raise or lower the signal. In outline: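 Following a 24 h incubation with test chemical, transfected HepG2 cells yielded RNA whose reporter transcripts were quantified by RT-PCR and fluorescent capillary electrophoresis, with DMSO serving as baseline for bidirectional fitting.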

Experiment [3] can be described thus: ATG_CMV_CIS: Attagene CIS-FACTORIAL HepG2 Assay for human CMV (Internal Marker) (AID 2282928).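 Also: endpoint acts as a background internal control marker rather than a target.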 The note with it: HepG2 CMV promoter reporter, transcription factor profiling; actives raise or lower the signal. In outline:
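HepG2 cells transiently transfected with multiple cis-regulated reporter units; 24 h compound exposure. Reporter mRNA quantified by RT-PCR, 6-FAM primer-extension labeling, HpaI digestion and capillary electrophoresis; bidirectional fitting against DMSO baseline.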

The nature of experiment [4]: ATG_DR4_LXR_CIS: Attagene CIS-FACTORIAL HepG2 Assay for human Liver X Receptor (LXR), DR4 submotif (AID 2282929). The conditions noted are these: HepG2 Attagene DR4 cis-reporter, mRNA transcription; actives raise or lower the signal. In outline:
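HepG2 cells were transiently transfected with multiple cis-regulated reporter units and dosed for 24 hours. The DR4 reporter mRNA was quantified by RT-PCR, 6-FAM labelling and capillary electrophoresis. Bidirectional fits used DMSO as baseline.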

The target in experiment [5] is Aryl hydrocarbon receptor (Homo sapiens) (UniProt P35869). As to the kind of experiment: ATG_Ahr_CIS: Attagene CIS-FACTORIAL HepG2 Assay for human Aryl Hydrocarbon Receptor (Ahr) (AID 2282930). The conditions noted are these: HepG2 AhR cis-factorial reporter transcription; actives raise or lower the signal. In outline:
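Values derive from bidirectional fitting against DMSO negative control. Underlying signal: cis-element reporter mRNA in transiently transfected HepG2, harvested 24 h post-dose and measured by RT-PCR plus capillary electrophoresis.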

Experiment [6] is described as follows: ATG_AP_1_CIS: Attagene CIS-FACTORIAL HepG2 Assay for human Activator Protein 1 (AP-1) (AID 2282931). The note with it: HepG2 Attagene cis-factorial AP-1 reporter mRNA; actives raise or lower the signal. Put shortly:
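HepG2 cells transiently transfected with cis-element-driven reporter transcription units, dosed for 24 hours. Reporter mRNA measured by RT-PCR, 6-FAM labelling, HpaI digestion and capillary electrophoresis. Bidirectional fitting against DMSO baseline.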

Experiment [7] can be described thus: ATG_AP_2_CIS: Attagene CIS-FACTORIAL HepG2 Assay for human Activator Protein 2 (AP-2) (AID 2282932). The conditions noted are these: HepG2 AP-2 cis-reporter, Attagene transcription factor profiling; actives raise or lower the signal. Put shortly:
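Bidirectional curve fitting against DMSO was applied to reporter mRNA signals from HepG2 cells 24 h after dosing. Cis-promoter reporter units, transiently transfected, were read by RT-PCR plus capillary electrophoresis.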

Experiment [8] is described as follows: ATG_BRE_CIS: Attagene CIS-FACTORIAL HepG2 Assay for human Bone Morphogenetic Protein (BMP) Response Element (BRE) (AID 2282933). The note with it: HepG2 BMP response element reporter, Attagene transcription factor profiling; actives raise or lower the signal. In outline: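 After a 24 h chemical treatment, transiently transfected HepG2 cells were lysed for RNA; reporter transcripts were quantified by fluorescent RT-PCR and capillary electrophoresis, normalised to DMSO.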

For experiment [9], the target named is Retinoic acid receptor alpha (Homo sapiens) (UniProt P10276). As to the kind of experiment: ATG_DR5_RAR_CIS: Attagene CIS-FACTORIAL HepG2 Assay for human Retinoic Acid Receptor Alpha (RARE), DR5 submotif (AID 2282934).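 As to AC50: reporter responds to endogenous RAR alpha beta and gamma in HepG2 not RARA alone.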 The conditions noted are these: HepG2 Attagene cis-factorial RARE DR5 reporter, mRNA; actives raise or lower the signal. Put shortly:
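Endpoint fitted in both directions relative to DMSO as negative control. It reflects DR5 cis-element reporter mRNA induction in transiently transfected HepG2 cells, measured 24 h after dosing through RT-PCR and fluorescent capillary electrophoresis.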

Experiment [10] addresses Transcription factor E2F1 (Homo sapiens) (UniProt Q01094). Description: ATG_E2F_CIS: Attagene CIS-FACTORIAL HepG2 Assay for human E2F Transcription Factor 1 (AID 2282935). The note with it: HepG2 Attagene cis-reporter, E2F reporter RNA transcripts; actives raise or lower the signal. In outline:
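Multiplexed cis-reporter assay: HepG2, transient transfection, 24 h dosing, mRNA quantitation by labeled RT-PCR and CE.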

Where “and” joins values, the source holds several entries; their conditions need not be identical. Identical values can stand only once. More than one record can exist for a structure, and the calls need not agree. Calls of active or inactive are those of the source. The calls were made as follows: active = hit-call score of the fitted dose curve at least 0.9, where 1 is the maximum; inactive = score below 0.9.

Sequence of Retinoic acid receptor alpha (Homo sapiens) (P10276 whole entry, looked up): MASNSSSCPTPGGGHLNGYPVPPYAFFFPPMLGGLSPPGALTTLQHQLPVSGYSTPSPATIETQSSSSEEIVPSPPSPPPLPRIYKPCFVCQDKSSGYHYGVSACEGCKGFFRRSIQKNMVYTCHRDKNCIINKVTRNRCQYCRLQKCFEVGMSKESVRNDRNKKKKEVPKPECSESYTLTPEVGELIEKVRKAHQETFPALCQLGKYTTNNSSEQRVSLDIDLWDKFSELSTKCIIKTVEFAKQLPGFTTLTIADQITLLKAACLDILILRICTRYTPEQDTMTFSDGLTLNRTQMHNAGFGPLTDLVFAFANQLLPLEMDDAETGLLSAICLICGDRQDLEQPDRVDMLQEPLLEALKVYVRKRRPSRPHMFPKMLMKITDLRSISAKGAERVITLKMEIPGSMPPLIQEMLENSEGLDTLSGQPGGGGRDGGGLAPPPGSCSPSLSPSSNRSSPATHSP
Sequence of Aryl hydrocarbon receptor (Homo sapiens) (P35869 whole entry, looked up): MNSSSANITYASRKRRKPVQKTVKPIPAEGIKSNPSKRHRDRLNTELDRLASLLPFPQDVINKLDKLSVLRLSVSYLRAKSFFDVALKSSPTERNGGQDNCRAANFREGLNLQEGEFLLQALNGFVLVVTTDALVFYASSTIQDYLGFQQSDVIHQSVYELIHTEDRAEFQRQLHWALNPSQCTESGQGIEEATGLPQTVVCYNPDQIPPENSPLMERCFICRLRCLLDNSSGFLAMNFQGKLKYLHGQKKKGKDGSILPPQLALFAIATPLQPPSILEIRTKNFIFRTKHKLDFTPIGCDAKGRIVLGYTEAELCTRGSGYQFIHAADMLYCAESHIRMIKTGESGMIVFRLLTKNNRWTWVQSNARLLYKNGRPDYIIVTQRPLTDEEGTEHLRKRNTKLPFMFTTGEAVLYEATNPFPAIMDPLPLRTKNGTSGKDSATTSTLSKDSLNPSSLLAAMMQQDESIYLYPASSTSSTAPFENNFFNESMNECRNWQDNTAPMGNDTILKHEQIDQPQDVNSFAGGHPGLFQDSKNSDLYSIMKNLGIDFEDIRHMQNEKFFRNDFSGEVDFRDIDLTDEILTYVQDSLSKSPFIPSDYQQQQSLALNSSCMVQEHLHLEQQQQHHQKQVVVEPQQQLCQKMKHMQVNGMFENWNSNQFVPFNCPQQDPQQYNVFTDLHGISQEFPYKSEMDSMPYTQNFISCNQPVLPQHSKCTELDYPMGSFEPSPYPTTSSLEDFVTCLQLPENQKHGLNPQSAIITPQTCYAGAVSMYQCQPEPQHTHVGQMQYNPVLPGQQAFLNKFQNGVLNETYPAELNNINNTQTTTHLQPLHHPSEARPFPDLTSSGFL
Sequence of CCAAT/enhancer-binding protein beta (Homo sapiens) (P17676 whole entry, looked up): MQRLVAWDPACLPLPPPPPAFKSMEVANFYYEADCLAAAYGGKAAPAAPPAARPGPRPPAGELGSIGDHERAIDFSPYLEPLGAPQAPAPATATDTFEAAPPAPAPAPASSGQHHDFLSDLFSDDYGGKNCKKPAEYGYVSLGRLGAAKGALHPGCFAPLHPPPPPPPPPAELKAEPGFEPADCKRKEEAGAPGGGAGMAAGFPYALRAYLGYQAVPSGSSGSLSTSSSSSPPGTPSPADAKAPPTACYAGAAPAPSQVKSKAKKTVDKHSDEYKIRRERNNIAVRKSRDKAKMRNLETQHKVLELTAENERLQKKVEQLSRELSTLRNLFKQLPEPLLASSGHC
Sequence of Transcription factor E2F1 (Homo sapiens) (Q01094 whole entry, looked up): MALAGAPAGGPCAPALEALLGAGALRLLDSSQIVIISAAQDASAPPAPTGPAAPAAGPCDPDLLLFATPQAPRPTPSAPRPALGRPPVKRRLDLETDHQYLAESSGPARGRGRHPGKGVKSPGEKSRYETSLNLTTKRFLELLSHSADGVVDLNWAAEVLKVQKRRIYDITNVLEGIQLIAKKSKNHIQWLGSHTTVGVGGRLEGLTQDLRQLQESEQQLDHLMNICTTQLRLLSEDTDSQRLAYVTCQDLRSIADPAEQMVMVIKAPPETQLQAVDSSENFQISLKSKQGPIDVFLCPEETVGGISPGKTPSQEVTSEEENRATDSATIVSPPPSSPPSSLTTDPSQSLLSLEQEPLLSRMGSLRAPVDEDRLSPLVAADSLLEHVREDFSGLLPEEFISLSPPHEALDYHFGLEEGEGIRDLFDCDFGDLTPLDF

In the case of `CC1(C)NC(=O)N(c2ccc([N+](=O)[O-])c(C(F)(F)F)c2)C1=O`, the figures for the AC50 in experiment [1], in experiment [6] and in experiment [9] were 0.00911 µM (active), 39.2 µM (active) and 0.083 µM (active), respectively. The molecule was called inactive in [1], in [2], in [3], in experiment [4], in experiment [5] and in [6]. In addition, the molecule was called inactive in experiment [7], in experiment [8], in experiment [9] and in experiment [10].
Consider `CCCCCCCCN(C)CCCCCCCC`, for which the molecule was classed as inactive in experiment [1], in [2], in experiment [3], in [4], in experiment [5] and in experiment [6]. Moreover, the molecule was called inactive in experiment [7], in experiment [8], in experiment [9] and in [10].
With `COc1cc(C(=O)NC2CCN(C)CC2)ccc1Nc1ncc2c(n1)N(C1CCCC1)CC(F)(F)C(=O)N2C`, the AC50 in experiment [1] was 0.933 µM (active); in experiment [2], 0.472 µM (active); in experiment [4], 5.99 µM (active); in experiment [6] it was 5.06 µM (active); in experiment [7] it was 890 nM (active); in experiment [9] it was 0.51 µM (active). For the same molecule, the outcome in experiment [3], in experiment [5], in experiment [8] and in experiment [10] was inactive.
Turning to `CC(C)(C)c1csc(-c2cc3cc(OCc4ccccc4CC(=O)O)ccc3o2)n1`, the AC50 was 54.3 µM (active) in [1]; 33.4 µM (active) in experiment [3]; 4.56 µM (active) in experiment [4]; 33.4 µM (active) in experiment [6]; 57.6 µM (active) in experiment [8]. Also, the outcome in [2], in experiment [5], in experiment [7], in experiment [9] and in experiment [10] was inactive.
With `CC[C@@H]1C[C@H](N(Cc2cc(C(F)(F)F)cc(C(F)(F)F)c2)C(C)=O)c2cc(C(F)(F)F)ccc2N1C(=O)OC(C)C`, the result in experiment [1], in [2], in experiment [3], in experiment [4], in [5] and in experiment [6] was inactive. For the same molecule, the outcome in experiment [7], in experiment [8] and in experiment [10] was inactive. In experiment [9], the AC50 was 0.362 µM (active).
Regarding `O=C(Nc1ccc(Cl)cc1)Nc1ccc(Cl)c(Cl)c1`, the AC50 in experiment [1] was 4.04 µM (active); in experiment [4], 10.5 µM (active); in [6], 10.5 µM (active); in [8], 5.32 µM (active). In addition, the outcome in experiment [2], in experiment [3], in [5], in experiment [7], in [9] and in [10] was inactive.
With `O=C1O[C@H]([C@@H](O)CO)C(O)=C1O`, the call in experiment [1], in experiment [2], in experiment [3], in [4], in [5] and in experiment [6] was inactive. In addition, the molecule was called inactive in experiment [7], in experiment [8] and in experiment [10]. Moreover, in [5], the AC50 was 62 µM (active).
On to `CC/C(=C(/CC)c1ccc(O)cc1)c1ccc(O)cc1`, for which the AC50 in experiment [1] was 15.9 µM (active); in experiment [3], 18 µM (active) and 15.4 µM (active); in [4], 7.89 µM (active) [middle of 4 runs]; in experiment [6] it was 13.8 µM (active) and 11.1 µM (active) and 14.4 µM (active). The call in experiment [1], in [2], in experiment [3], in [4], in experiment [6] and in experiment [7] was inactive. The molecule was classed as inactive in [8] and in experiment [10].
As for `CO[C@H]1/C=C/O[C@@]2(C)Oc3c(C)c(O)c4c(O)c(c(/C=N/N5CCN(C)CC5)c(O)c4c3C2=O)NC(=O)/C(C)=C\C=C\[C@H](C)[C@H](O)[C@@H](C)[C@@H](O)[C@@H](C)[C@H](OC(C)=O)[C@@H]1C`, the result in experiment [1], in [2], in experiment [3], in experiment [4], in experiment [5] and in experiment [6] was inactive. In addition, the outcome in [7], in [8], in [9] and in [10] was inactive. Also, the AC50 in experiment [5] was 37.4 µM (active).
Consider `Cc1ccc2oc(CN(Cc3ccccc3)C(=O)Nc3c(F)cc(F)cc3F)c(-c3ccc(Cl)cc3)c2c1`, for which the molecule was classed as inactive in [1], in [2], in experiment [3], in experiment [4], in [5] and in experiment [6]. The outcome in experiment [7], in experiment [8], in [9] and in experiment [10] was inactive.
With `Clc1ccccc1C(c1ccccc1)(c1ccccc1)n1ccnc1`, the outcome in experiment [1], in experiment [2], in [7], in experiment [9] and in [10] was inactive. The AC50 is 17.8 µM (active) in experiment [3]; 1.48 µM (active) in [4]; 3.01 µM (active) in experiment [5]; 10.4 µM (active) in [6]; 11.1 µM (active) in [8].
As for `CN1C(=O)N(c2ccccc2Br)Cc2cnc(Nc3ccc4c(c3)OCC(CO)O4)nc21` (configuration not stated), the AC50 in experiment [1] is 5.78 µM (active); in experiment [2], 2.61 µM (active); in [4] it was 27.1 µM (active); in experiment [6] it was 4.77 µM (active). The molecule was called inactive in experiment [3], in [5], in [7], in [8], in [9] and in [10].
Regarding `CCCCCCCCCCCC[N+](C)(C)C`, the molecule was called inactive in experiment [1], in [2], in experiment [3], in experiment [5], in experiment [7] and in experiment [9]. The call in [10] was inactive. In addition, the AC50 was 22.4 µM (active) and 33.4 µM (active) in experiment [4]; 33.4 µM (active) and 12.7 µM (active) in [6]; 33.4 µM (active) and 27.1 µM (active) in experiment [8].
For `O=C1c2ccccc2C(=O)N1CCc1noc(-c2ccc(CN3CCCCCC3)s2)n1`, the outcome in experiment [1], in experiment [2], in [3], in experiment [5], in experiment [7] and in experiment [9] was inactive. For the same molecule, the call in experiment [10] was inactive. Also, the AC50 was 84.5 µM (active) in experiment [4], 24.7 µM (active) in experiment [6] and 56.6 µM (active) in experiment [8].
Turning to `Cc1cc2c(cc1C(F)(F)F)N(C(=O)Nc1ccc(Oc3cccnc3C)nc1)CC2`, the call in experiment [1], in experiment [2], in experiment [3], in [4], in [5] and in [6] was inactive. The result in experiment [7], in experiment [8] and in [10] was inactive. Also, the AC50 in experiment [9] was 0.967 µM (active).
On to `CC(O)CC(C)(C)O` (configuration not stated), for which the outcome in experiment [1], in experiment [2], in experiment [3], in experiment [4], in experiment [5] and in [6] was inactive. Besides, the molecule was called inactive in [7], in experiment [8], in experiment [9] and in experiment [10]. The AC50 in [7] was 12.5 nM (active).
`CCCCCCCC[Si](OCC)(OCC)OCC`: the AC50 was 54.5 µM (active) in experiment [1]; 65.7 µM (active) in [2]; 62.9 µM (active) [middle of 4 runs] in experiment [3]; 126 µM (active) [middle of 4 runs] in experiment [4]; 70.2 µM (active) [middle of 4 runs] in experiment [6]; 159 µM (active) in experiment [8]. Moreover, the AC50 in experiment [9] was 69.2 µM (active); in experiment [10], 153 µM (active). Moreover, the molecule was classed as inactive in experiment [1], in experiment [2], in experiment [5], in [7], in experiment [8] and in experiment [9]. The result in experiment [10] was inactive.
With `O=c1c(-c2ccc(O)cc2)coc2cc(O)cc(O)c12`, the AC50 in experiment [1] is 27.5 µM (active) and 50.6 µM (active); in [2], 36.5 µM (active) [middle of 4 runs]; in experiment [3] it was 19.1 µM (active) [middle of 4 runs]; in experiment [4], 7.13 µM (active) and 4.78 µM (active); in experiment [5] it was 34.3 µM (active); in experiment [7], 29.8 µM (active) and 52.6 µM (active). For the same molecule, the AC50 in [9] is 62.3 µM (active). Besides, the molecule was classed as inactive in experiment [1], in experiment [4], in experiment [5], in [6], in [7] and in experiment [8]. For the same molecule, the molecule was called inactive in [9] and in [10].

The values are drawn from PubChem BioAssay (EPA / NIEHS).
